# The supplement of paper PMC10933113
# A number with no mark means an inactive call.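 How the source made its calls: active = curve rank above 3; inactive = curve rank 0.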
# System: KeratinoSens (HaCaT ARE-luciferase) cells
# Assay: Nrf2/ARE luciferase activation call in qHTS KeratinoSens assay (1 = active, 0 = inactive)
row,Compound,Nrf2/ARE luciferase activation call
1,CC(CN(C)C)CN1c2ccccc2CCc2ccccc21.O=C(O)/C=C\C(=O)O (stereo not drawn),not active ARE inducer (skin sensitizer alert)
2,CCCCn1cc[n+](C)c1.O=S(=O)([O-])C(F)(F)F,not active ARE inducer (skin sensitizer alert)
3,O=C(O)c1ccc2ccccc2c1O.OCc1cc(C(O)CNCCCCCCOCCCCc2ccccc2)ccc1O (stereo not drawn),not active ARE inducer (skin sensitizer alert)
4,CN(C)CCN(Cc1ccccc1)c1ccccn1.O=C(O)CC(O)(CC(=O)O)C(=O)O,not active ARE inducer (skin sensitizer alert)
5,Cc1ccsc1/C=C/C1=NCCCN1C.O=C(O)[C@@H](O)[C@@H](O)C(=O)O,not active ARE inducer (skin sensitizer alert)
6,CCCc1nc(C)c2c(=O)nc(-c3cc(S(=O)(=O)N4CCN(CC)CC4)ccc3OCC)[nH]n12.O=C(O)CC(O)(CC(=O)O)C(=O)O,not active ARE inducer (skin sensitizer alert)
7,CC(C)C[P+](C)(CC(C)C)CC(C)C.Cc1ccc(S(=O)(=O)[O-])cc1,not active ARE inducer (skin sensitizer alert)
8,CN1CCC(=C2c3ccccc3Sc3ccccc32)CC1.O=C(O)/C=C\C(=O)O,not active ARE inducer (skin sensitizer alert)
